Assay outcomes: PubChem, National Center for Advancing Translational Sciences (NCATS)
Shown are actives, neighbours in structure and some others; about 2.4% of the full set was active somewhere.
D2 ag-1: agonists of human D2 dopamine receptor; HEK293 T-REx D2 cells, calcium flux agonist mode; activation, % at 2 µM; 340,000 tested, 0.53% active;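 active means activation over 3 SD above normal in the single-dose calcium agonist read, cut at about 30% in these data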; further: 0% is about no effect
Target sequence (P14416 whole entry, looked up): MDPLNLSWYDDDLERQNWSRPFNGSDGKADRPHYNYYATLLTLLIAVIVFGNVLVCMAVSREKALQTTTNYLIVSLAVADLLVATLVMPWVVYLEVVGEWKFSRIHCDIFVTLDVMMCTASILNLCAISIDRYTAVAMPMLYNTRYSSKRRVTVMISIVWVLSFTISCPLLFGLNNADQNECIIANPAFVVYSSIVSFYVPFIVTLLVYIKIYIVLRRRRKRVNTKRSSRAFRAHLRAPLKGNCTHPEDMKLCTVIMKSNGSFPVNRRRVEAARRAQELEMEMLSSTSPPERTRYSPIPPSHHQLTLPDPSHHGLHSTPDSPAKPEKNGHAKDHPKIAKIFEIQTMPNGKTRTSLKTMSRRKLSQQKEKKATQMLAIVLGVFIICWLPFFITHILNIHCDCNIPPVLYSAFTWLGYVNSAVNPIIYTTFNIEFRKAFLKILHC
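In this primary screen, compounds producing a positive calcium signal within 180 s of addition to tetracycline-induced, force-coupled HEK293 Trex D2 cells are flagged; cells are dye-loaded with a no-wash calcium kit beforehand.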
D2 PAM-1: positively modulates the human D2 dopamine receptor allosterically. 340,000 tested, 0.34% active. HEK293 T-REx D2, calcium flux, EC20 dopamine potentiation. AID 485347. potentiation, % at 10 µM. P14416;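 active means potentiation over 3 SD above the plate norm, cut at about 30% in these data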; further: 0% is about no effect
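Calcium flux readout, no-wash dye, 1 read/s. Inducible HEK293 Trex D2 line, overnight 30 C. Compound alone 180 s (agonist flags), then EC20 dopamine, another 180 s to score potentiation.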
D2 PAM-2: potentiates the human D2 dopamine receptor allosterically; P14416; DiscoveRx D2 beta-arrestin cells, luminescence, 90 min; 100% = 57 uM dopamine signal; potentiation, % (no concentration beside the values); 360,000 tested, 0.23% active; AID 624464; in the data active means potentiation above about 50%; inconclusive means mostly about 30% to 49%
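D2 cells co-treated with compound plus 50 nM dopamine (EC20) for 90 min at 37 deg C to detect potentiation. Beta-arrestin recruitment was read as enzyme-fragment luminescence after 1 h at ambient temperature. Full response was set by 57 uM dopamine.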
D2 ag-2: agonists of human D2 dopamine receptor (beta-arrestin) | AID 624465 | activation, % (concentration not given with the values) | DiscoveRx PathHunter D2 beta-arrestin, luminescence, 90 min; 100% = 57 uM dopamine signal | P14416 | 360,000 tested, 0.084% active; in the data active means activation above about 40%; inconclusive means between about 15% and that limit
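DiscoveRx PathHunter D2 beta-arrestin cells (2,100/well) attached overnight, then compound-stimulated 90 min at 37 C in HBSS/10 mM HEPES/0.1% Tween-20 buffer; beta-galactosidase complementation read by luminescence after 1 h at ambient temperature. Dopamine 57 uM final (EC100) as control.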
D2 antagonist: D2 dopamine receptor (human) antagonism | HEK293 TREx D2 cells, calcium flux, dopamine EC80 | P14416 | 340,000 tested, 2% active | inhibition, % at 10 µM; in the data active means inhibition above about 30%; inactive means below that, where a call was filed; further: 0% is about no effect
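Antagonism is scored as inhibition of an EC80 dopamine-evoked calcium signal in a force-coupled, tetracycline-inducible HEK293 T-REx D2 line, with compound present 180 s before agonist.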
Numbers without * were called inactive; ? = inconclusive; · = not tested or not shown.

SMILES | D2 ag-1 | D2 PAM-1 | D2 PAM-2 | D2 ag-2 | D2 antagonist
CCNc1nc(NCC)nc(N(C#N)C(C)C)n1 | 0 | 9 | -2 | -2 | 7
COCCn1c(=O)[nH]c2cc(C(=O)NCCCN3CCN(c4ccc(F)cc4)CC3)ccc2c1=O | 35* | -30 | -8 | 5 | 58*
Cc1ccc(C)c(C(=O)N(Cc2nc(-c3ccc(Cl)cc3)no2)C(C)C)c1 | 1 | -1 | 0 | 0 | 40*
COc1ccc(Cl)cc1NC(=O)CSc1nnc(C)n2c1cc1occc12 | · | -18 | · | · | ·
COc1c(O)c(O)c2oc(-c3ccccc3)cc(=O)c2c1OC | 0 | 14 | ? | 8 | -5
CC(NC(=O)CSc1nnc(-c2cccc(S(=O)(=O)N3CCCCC3)c2)o1)C12CC3CC(CC(C3)C1)C2 (stereo not drawn) | · | 12 | 58* | 1 | ·
CCOc1ccc(C(=O)Oc2cc(C)[nH]c(=O)c2[N+](=O)[O-])cc1 | 0 | 6 | -2 | -3 | 15
O=C(Nc1cccc(C(F)(F)F)c1)c1csc([C@@H]2O[C@H](CO)[C@H](O)[C@H](O)[C@H]2O)n1 | · | · | -8 | -6 | ·
COc1cccc(NC(=O)CSC2=Nc3ccccc3N=C(c3ccc(F)cc3)C2)c1 | · | -9 | · | · | ·
O=C(NC1CCN(Cc2ccccc2)CC1)c1ccc(S(=O)(=O)NCc2ccco2)cc1 | 1 | -15 | -32 | -3 | 36*
CC(C)NC(=O)COc1coc(CN2CCN(C(=O)c3ccco3)CC2)cc1=O | 0 | 7 | -22 | -4 | 50*
N#Cc1ccc(COc2cccc3cccnc23)cc1 | 0 | 31* | 0 | 1 | -7
Cn1cccc1/C=N/N1CCN(c2ccccn2)CC1 | 31* | -8 | -3 | 4 | 25
CCOC(=O)c1cnc2cc(C(F)(F)F)ccc2c1N1CCN(c2cccc(Cl)c2)CC1 | -1 | 2 | · | · | ·
CSc1nc2c(c(=O)n1C)SC(C)C2 (stereo not drawn) | 1 | 1 | -3 | -2 | 20
COc1ccc(C(C)C)cc1S(=O)(=O)NCCc1c(C)[nH]c2c(Cl)cccc12 | · | 10 | · | · | ·
CCOc1ccccc1NC(=O)CN1C(=O)C2(SCC(=O)N2c2ccc(C)cc2)c2ccccc21 (stereo not drawn) | 0 | 4 | · | · | ·
Cc1ccc2c(c1)C1(C(=O)N2C)N2CC3(C)CN1CC(C)(C2)C3=O (stereo not drawn) | 1 | 33* | -2 | -2 | -3
CC(C)Oc1ccc(CCC(=O)N/N=C/c2ccc3c(c2)OCO3)cc1 | 1 | -2 | -3 | 2 | -11
COc1cc(OC)c(NC(=O)c2c(C)nn(-c3ccc(C)cc3)c2-n2cccc2)cc1Cl | -1 | 2 | · | · | ·
O=c1c2cc(N3CCOCC3)ccc2[nH]c(=S)n1CCN1CCCC1 | 0 | -6 | -12 | -2 | 6
CC(NC(=O)c1cc(S(=O)(=O)N(C)C)ccc1Cl)C1CC2CCC1C2 (stereo not drawn) | 0 | -5 | -1 | 0 | 35*
CNc1ccc2c3c(cccc13)C(=O)N(C)C2=O | 128* | -17 | 18 | 5 | 72*
Cc1cc(C)cc(N=Cc2[nH]c3ccc(Br)c(Cl)c3c2O)c1 | 34* | -4 | -12 | 6 | -4
NC(=O)C1CCN(S(=O)(=O)c2cccc(S(=O)(=O)N3CCCCC3)c2)CC1 | 1 | 8 | 5 | 0 | 70*
SMILES | D2 ag-1 | D2 PAM-1 | D2 PAM-2 | D2 ag-2 | D2 antagonist
OCc1cn(-c2ccc(Cl)cc2)nn1 | · | · | -5 | -3 | ·
Cc1cccc(CSc2cn(CC(=O)N3CCOCC3)c3ccccc23)c1 | 0 | 0 | -7 | -1 | 35*
Cn1c(=O)[nH]c(=O)c2c1nc(N1CCOCC1)n2CCN1CCOCC1 | 1 | 3 | -3 | -4 | -6
CCOC(=O)c1cc([N+](=O)[O-])cc([N+](=O)[O-])c1Sc1ncnc2nc[nH]c12 | · | · | 22 | 11 | ·
C[C@H](O)[C@@H]1C(=O)N2CCc3c([nH]c4ccccc34)[C@@H]2C[C@@H]1N(C)C(=O)c1ccco1 | · | · | -2 | -4 | ·
COc1ccc(-c2[nH]c(-c3cccc(OC)c3)nc2SCC(=O)NCc2ccco2)cc1 | -1 | -21 | -6 | 0 | 39*
Cc1ccc(S(=O)(=O)c2ccc([N+](=O)[O-])cn2)cc1 | 0 | 8 | 24 | -7 | 4
O=[N+]([O-])c1ccccc1OCC(O)CN1CCN(CC(O)COc2ccccc2[N+](=O)[O-])CC1 (stereo not drawn) | 1 | -22 | -65 | -2 | 92*
COc1ccc(S(=O)(=O)c2cn(C)c3cc(N4CCCCCC4)c(F)cc3c2=O)cc1 | -1 | -3 | · | · | ·
CCc1nn(CC(=O)NCCCN2CCN(C)CC2)c(=O)c2cc3sc(C)cc3n12 | 1 | 1 | -16 | -2 | 3
Cn1nc(C(F)(F)F)c(-c2ccccc2)c1NC(=O)c1ccco1 | 0 | 1 | -17 | -4 | -8
COc1ccc(-c2nc(CN3CCC(c4ccccc4)CC3)c(C)o2)cc1OC | -1 | -23 | -15 | 3 | 44*
COc1ccc(C(CNC(=O)CCNS(=O)(=O)c2ccc(Br)cc2)N2CCCC2)cc1 (stereo not drawn) | 0 | 16 | -37 | -6 | -21
Cc1ccccc1NC(=S)N1CCCC(c2nc3ccccc3[nH]2)C1 (stereo not drawn) | 0 | -1 | -21 | -6 | 32*
CC(C)Oc1ccc(C2CC(=O)N(c3ccc(N(C)C)cc3)C2=O)cc1 (stereo not drawn) | 0 | -6 | -2 | -3 | 34*
CC(NC(=O)COc1cccnc1[N+](=O)[O-])c1ccc(F)cc1 (stereo not drawn) | 0 | 34* | -1 | 2 | 0
Cc1ccc(N(CC(=O)NCc2ccc(F)cc2)S(=O)(=O)c2cccs2)cc1 | 1 | -12 | 1 | 3 | 46*
COc1ccc(CCNC(=O)Cn2c(=O)c3cccn3c3ccc(F)cc32)c(OC)c1 | 0 | 13 | · | · | ·
NC(=O)c1ccc(N2CCN(c3ccccc3F)CC2)c([N+](=O)[O-])c1 | 0 | 41* | -4 | -3 | -16
O=C(NC1CCN(C(=O)NCc2ccccc2)CC1)c1cccc(F)c1 | 1 | · | -3 | -3 | 2
O=C(Nc1ccnn1C1CCN(Cc2cccnc2)CC1)c1ccccc1Cl | 0 | 5 | 7 | -3 | -7
CCOc1ccc(Oc2c(C)oc3cc(O)ccc3c2=O)cc1 | 1 | -2 | -1 | 2 | -7
CC(=O)c1c(-c2ccccc2)c2cc(Cl)ccc2[nH]c1=O | -1 | 2 | -46 | -1 | 75*
N/C(=N\OC(=O)c1cccc(Br)c1)c1ccccc1 | -1 | -6 | ? | 11 | 7
Cc1ccc(NC(=O)N2CCN3CCCCC3C2)cc1C (stereo not drawn) | 0 | -2 | · | · | ·
CCc1ccc(-c2cc(C)no2)cc1S(=O)(=O)N1CCN(c2ccc(OC)cc2)CC1 | 1 | 2 | -3 | 0 | 5
COc1ccc2c(c1)-c1nc(/N=C/c3ccc(O)cc3)sc1CC2 | -1 | -6 | -15 | 3 | 45*
Cn1c(N)c(C(=O)NCc2ccccc2Cl)sc1=S | -1 | -6 | -9 | 0 | 53*
O=C(CC1SC(N2CCCC2)=NC1=O)Nc1ccc(C(=O)NCc2ccccc2F)cc1 (stereo not drawn) | · | · | -1 | 2 | ·
Cc1ccc(/C=N\NC(=O)CCc2n[nH]c(=O)[nH]c2=O)o1 | 0 | 50* | -5 | 8 | 9
